# Reference: PubChem BioAssay AID588405 (Sanford-Burnham Center for Chemical Genomics, 2011)
# Hit rate of the full screen: of about 360,000 compounds, about 6,200 (1.7%) were called active.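 The calls were made as follows: active = inhibition of at least 50% at 20 µM; inactive = the rest.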 What follows is part of a selection rich in actives, with near analogues and random picks from the rest.
# Assay: Peg3 promoter-driven luciferase inhibitors, primary screen, cell-based, HeLa, luciferase luminescence (AID 588405)
# Settings: HeLa PEG-Prom luciferase reporter, overnight, at 20 µM, active compounds read high
row,Structure (SMILES),inhibition
1,CCNC(=O)C1(C)CCCN(Cc2noc(-c3ccccc3OC)n2)C1 (stereo not drawn),2.68% (inactive)
2,CCNC(=O)C1(C)CCCN(C(=O)c2ccc3ccccc3n2)C1 (stereo not drawn),-7.45% (inactive)
3,Nc1cc(=O)c2[nH]cnc2[nH]1,-0.63% (inactive)
4,CC(C)Nc1ncnc2c1ncn2[C@H]1CN(Cc2ccncc2)C[C@@H](CO)O1,-7.45% (inactive)
5,COc1cccc2sc(N(CCCN(C)C)C(=O)C(c3ccccc3)c3ccccc3)nc12,99.4% (active)
6,CC1(Oc2ccccc2-c2ccno2)CCN(Cc2ccc(-c3ccccc3)o2)C1 (stereo not drawn),0.4% (inactive)
7,CNc1cc(-c2c(OC)cccc2OC)ncn1,-4.17% (inactive)
8,O=C(Nc1ccc2ccccc2c1[N+](=O)[O-])c1ccccc1,-223% (inactive)
9,CCN1CCCC1CNC(=O)c1cc2c(=O)n(C)c3ccccc3c2n1C (stereo not drawn),-10.3% (inactive)
10,CC1(C(=O)O)CCCN(C(=O)/C=C/c2ccccc2)C1 (stereo not drawn),5.91% (inactive)
11,O=C(Nc1cccc2ccccc12)NC1CC1,6.64% (inactive)
12,CCOC(=O)C1(Cc2ccccc2C)CCCN(C(=O)c2ccc(COC)o2)C1 (stereo not drawn),-235% (inactive)
13,O=C(NCCN1CCOCC1)c1ccc2c(c1)N(Cc1cccc(Cl)c1)C(=O)c1ccccc1S2(=O)=O,23.8% (inactive)
14,CCCCN1CC(N2CCN(Cc3cccc(C)c3)CC2)CS1(=O)=O (stereo not drawn),-1.8% (inactive)
15,COc1ccccc1-n1c(SCC(=O)Nc2cccc(C(=O)O)c2)nnc1-c1ccccc1O,-4.09% (inactive)
16,COc1ccc(-c2ccc(C(=O)NCCN3CCOCC3)c3occc23)c(C)c1,-2.5% (inactive)
17,NCCCC[C@@H]1NC(=O)[C@H](CCC(=O)O)NC(=O)c2cc([N+](=O)[O-])cc(I)c2NCC[C@@H](C(N)=O)NC1=O,4.12% (inactive)
18,CCCNC(=O)C1(C)CCN(C(=O)c2ccc(F)cc2Cl)C1 (stereo not drawn),1.51% (inactive)
19,CCOC(=O)c1cc(-c2sc(NC(=O)c3ccccc3)nc2C)n(Cc2ccccc2)n1,-5.67% (inactive)
20,COCCNc1nc(Nc2ccccc2Cl)c2sc(-c3ccccc3)cc2n1,5.82% (inactive)
21,COC(=O)c1cc(NC2c3ccccc3C(=O)N2c2ccc(Cl)cn2)cc(C(=O)OC)c1 (stereo not drawn),-65.5% (inactive)
22,CN(CCO)C(=O)c1nc[nH]c1C(=O)N(C)Cc1ccccc1,-1.65% (inactive)
23,O=C(N/N=C\c1cccnc1)c1cc(-c2ccccc2)nc2c(Cl)cccc12,32.6% (inactive)
24,CCOc1ccc2nc(N(CCCN(C)C)C(=O)c3ccc(C(=O)c4ccccc4)cc3)sc2c1,105% (active)

row,Structure (SMILES),inhibition
1,CCOC(=O)C1CN(S(=O)(=O)c2ccc(OC)cc2)c2cc(Cl)ccc2O1 (stereo not drawn),8.58% (inactive)
2,C=C(C)Cn1c(N2CCCC2)nc2c1c(=O)[nH]c(=O)n2C,-3.39% (inactive)
3,COc1cccc(NC(=O)C2(C)CCN2C(=O)CCC2CCCC2)c1 (stereo not drawn),9.97% (inactive)
4,CCc1nc2c(OCCC3CCCCC3)cccn2c1N(C)C(=O)c1ccco1,5.45% (inactive)
5,Cn1c2ccccc2c(=O)c2c(=O)n(Cc3ccco3)c(COc3ccccc3)nc21,50.5% (active)
6,CCOC(=O)C1(C)CCCN(C(=O)c2ccc(N(C)C)cc2)C1 (stereo not drawn),0.13% (inactive)
7,CN(c1ccccc1)S(=O)(=O)c1cc(C(=O)Nc2nc3ccccc3[nH]2)ccc1Cl,5.63% (inactive)
8,CCCNC(=O)C1(C)CCCN(C(=O)c2oc3ccccc3c2C)C1 (stereo not drawn),-3.03% (inactive)
9,NCCCNC(=S)NCCCN(Cc1ccc(Cl)cc1)c1ccc(Br)cn1,85.8% (active)
10,COc1ccc(C(C)(O)c2nc(-c3cc(F)cc(F)c3)cs2)cc1 (stereo not drawn),23.2% (inactive)
11,CCc1nc2c(OCC(N)=O)cccn2c1N(C)C(=O)c1ccc(OC)cc1,-3.72% (inactive)
12,CCCc1cc(=O)[nH]c(SCC(=O)N2C(C)CCCC2C)n1 (stereo not drawn),0.43% (inactive)
13,O=C1C=C(c2ccc(Cl)cc2)C(=O)N1Nc1ccccc1,105% (active)
14,CN(C)CCN(C(=O)C1=COCCO1)c1nc2ccc(Cl)cc2s1,-91.5% (inactive)
15,Cc1ccsc1C(=O)OCC(=O)NCCc1ccccc1,-156% (inactive)
16,O=C(CSc1ncnc2scc(-c3ccccc3)c12)NCc1ccc2c(c1)OCO2,26.7% (inactive)
17,Nc1ncnc2c1ncn2[C@@H]1O[C@H](C(=O)NS(=O)(=O)c2c(Cl)nc3sccn23)[C@@H](O)[C@H]1O,8.22% (inactive)
18,CSCC[C@H](NC(=O)CCCn1nnc2ccccc2c1=O)C(=O)O,4.76% (inactive)
19,COc1ccc(CCCNC(=O)C2Cc3c(-c4cccc(C(N)=O)c4)ccnc3O2)cc1 (stereo not drawn),14.7% (inactive)
20,CC(=O)Nc1cc(-c2ccc(N3CCN(C)CC3)cc2)cn2c(-c3ccc(F)cc3)cnc12,-24.9% (inactive)
21,CN1OC[C@@H]2CN(C(=O)c3cccnc3)[C@H](c3ccc(N4CCCCC4)cc3)C[C@@H]21,-11.6% (inactive)
22,COc1ccc(Sc2ccc(NC(=O)c3cccc(Cl)c3)cc2C#N)cc1,14.8% (inactive)
23,COc1ccc(NC(=O)/C(N=Nc2cccc(S(=O)(=O)Nc3ccc(SC(F)F)cc3)c2)=C(\C)O)cc1,50.3% (active)
24,Cc1coc2c1c(C)cc1oc(=O)c(CC(=O)NCC(=O)N[C@H](C(=O)O)C(C)C)c(C)c12,-3.37% (inactive)

row,Structure (SMILES),inhibition
1,CCn1c(/C=C/c2ccc([N+](=O)[O-])o2)nc2ccccc2c1=O,93.3% (active)
2,Cc1[nH]c(=O)c(C(=O)/C=C/c2ccccc2)c2c1CCCC2,102% (active)
3,O=C(COC(=O)C12CC3CC(CC(O)(C3)C1)C2)NC12CC3CC(CC(C3)C1)C2,9.7% (inactive)
4,c1ccc2cc3c(NCCN4CCOCC4)ccnc3cc2c1,69.5% (active)
5,Cc1ccc(S(=O)(=O)N(C)C)cc1NC(=O)c1ccc(-n2cncn2)c([N+](=O)[O-])c1,6.01% (inactive)
6,Cc1cc(Cl)nc(NC(=O)Nc2cccc(Cl)c2)n1,-174% (inactive)
7,COc1ccc(C(=O)Nc2ccccc2C(=O)N/N=C/c2ccc(O)c(OC)c2)cc1,83.7% (active)
8,CC(=O)Nc1cccc(-c2cc(NC(C)=O)c3ncc(-c4ccccc4)n3c2)c1,20.6% (inactive)
9,Cc1nc2ccccc2nc(C)c1=NOCc1ccc(Cl)cc1Cl,29.6% (inactive)
10,Cc1cccc(-n2ncc3c(=O)[nH]c(SCC(=O)Nc4cc(C)on4)nc32)c1,15.5% (inactive)
11,COC(=O)c1cc(NC(=O)Cc2ccccc2[N+](=O)[O-])ccc1Cl,-2.09% (inactive)
12,COc1ccc(C(NC(=O)C2CCN(CCCc3ccccc3)CC2)c2cccs2)cc1 (stereo not drawn),2.75% (inactive)
13,CS(=O)(=O)N(CC(=O)N1CCCC1)Cc1ccccc1,3.29% (inactive)
14,O=C(Nc1ccccc1C(=O)NCC1CCCO1)c1ccccc1F (stereo not drawn),6% (inactive)
15,O=C(CN1C(=O)c2ccccc2S1(=O)=O)N1CCc2ccccc21,94.5% (active)
16,COCCNC(=O)C1CCCN(Cc2ccccc2Cl)CC1 (stereo not drawn),5.2% (inactive)
17,Cc1ccc(C(NC(=O)C2CCN(CCOc3ccc(Cl)cc3Cl)CC2)c2ccccn2)cc1 (stereo not drawn),106% (active)
18,Cc1ccc(CNC(=O)Nc2nnc([C@H]3C[C@H](O)[C@@H](CO)O3)s2)cc1,-6.3% (inactive)
19,CSc1nc(N)c(C#N)c(-c2ccccc2Cl)c1C#N,53.6% (active)
20,CCCOc1ccc(F)cc1-c1cc(C(=O)Nc2ccc(F)c(Cl)c2)[nH]n1,25.8% (inactive)
21,CNC[C@H]1OCc2cnnn2CCCC(=O)N([C@H](C)CO)C[C@@H]1C,-4.6% (inactive)
22,CCN1C(=O)[C@@H]2[C@@H]3CN(S(=O)(=O)c4ccccc4C)[C@@H](c4ccc(Cl)cc4)[C@@H]3C(=O)C[C@@H]2C1=O,-51.1% (inactive)
23,CCc1ccc(-n2c(SCc3cc(=O)n4cc(Br)ccc4n3)nc3[nH]ncc3c2=O)cc1,54.1% (active)
24,CC(C)c1cc(C(=O)NC2CCCCCC2)c2ccccc2n1,-6.57% (inactive)

row,Structure (SMILES),inhibition
1,CCNC(=O)C1CCCN(C(=O)c2cc(F)ccc2C)CC1 (stereo not drawn),2.54% (inactive)
2,CCCCNC(=O)C(C)N(CCN(C)C)C(=O)CCCCCN1C(=O)NC(c2ccc(Cl)cc2)C(C(=O)OCc2ccccc2)=C1C (stereo not drawn),91.8% (active)
3,CNC(=O)NC(=O)C(OC(=O)c1cccc(S(=O)(=O)N2CCCCC2)c1)c1ccccc1 (stereo not drawn),8.72% (inactive)
4,O=C(NC1CCCC1)C1CCN(C(=O)Nc2cccc(Cl)c2)CC1,17% (inactive)
5,COC(=O)c1ccc(/C=C2/C(=O)Oc3ccccc32)cc1,11.1% (inactive)
6,O=C(NCCCO)c1cc2c([nH]c3ccccc32)c(-c2ccc(F)cc2)n1,23.9% (inactive)
7,COc1cc(SC)ccc1C(=O)Nc1nc(C)cs1,99.9% (active)
8,CN1CCN(CCCCOc2ccccc2-c2ccccc2)CC1,7.99% (inactive)
9,CCCNC(=O)C1(C)CCN1C(=O)Cc1ccc(-c2ccccc2)cc1 (stereo not drawn),-9.6% (inactive)
10,Cc1ccc2cc(/C=N/Nc3ccc(C(=O)O)cc3)c(Cl)nc2c1,-255% (inactive)
11,O=C(Nc1ccccc1)c1nnsc1S(=O)(=O)c1ccc(Cl)cc1,67.4% (active)
12,O=C(NCCCN1CCCCC1)c1ccc2c(c1)NC(=O)C(N1CCOCC1)S2 (stereo not drawn),-8.33% (inactive)
13,COCC(C)NC(=O)COc1nncc2ccccc12 (stereo not drawn),0.55% (inactive)
14,Nc1ncnc2c1ncn2[C@@H]1O[C@H](C(=O)N2CCSC2)[C@@H](O)[C@H]1O,-1.06% (inactive)
15,O=C(NCCN1CCOCC1)/C(=C/c1ccc(F)cc1)NC(=O)c1ccccc1,-17.8% (inactive)
16,O=c1[nH]c(=S)[nH]c(O)c1/C=C1\C=Nc2ccccc21,60.8% (active)
17,CCOC(=O)c1c(C)[nH]c2c1-c1ccccc1C(=O)C2=O,108% (active)
18,CC1(c2nnc(Cc3ccccc3)o2)CC(c2ccccc2F)=NO1 (stereo not drawn),7.03% (inactive)
19,CCOc1c2ccc(C(=O)NCc3ccc4c(c3)OCO4)cc2nn1C,-10.3% (inactive)
20,O=C(CC[C@H]1O[C@@H](n2ccc(=O)[nH]c2=O)[C@H](O)[C@@H]1O)N[C@H](Cc1ccccc1)C(=O)NCc1ccco1,8.94% (inactive)
21,O=C(O)C(=Cc1ccc([N+](=O)[O-])cc1)CCc1ccccc1,-9.17% (inactive)
